Bioassay records: PubChem, National Center for Advancing Translational Sciences (NCATS)
This excerpt belongs to a sample that is enriched for hits.
Marburg entry inh: Marburg virus entry inhibition; Marburg virus pseudotyped entry inhibition, cell reporter; Potency, µM (series often up to 37.8 µM), for inactives: top-dose activity change, negative = inhibition, actives largely listed as inhibitors; 300,000 compounds, 1.8% hits; AID 540276; calls by dose curve; tested in HEK293 cells; further: potency means the concentration at half of the fitted maximal effect; on the % scale 0 is the no-effect control and ±100 the full control effect
Shiga inhibitor: blocks Shiga toxin action in Vero cells. 290,000 compounds, 9.2% hits. inhibition, % at 38.7 µM. AID 2315. Vero cells, Shiga toxin protein synthesis inhibition reporter; in the data active means inhibition mostly above about 28%, no sharp cut-off; inactive means mostly below about 43%; further: 0% is about no effect
Vaccinia Venus: inhibitors of vaccinia virus (Venus reporter); AID 720580; Vaccinia virus Venus reporter expression, fluorescence; Potency, µM (titrated, usually from 36.5 µM), for inactives: at the highest dose activity change, negative = inhibition, hits mostly inhibitors; 330,000 compounds, 0.46% hits; calls by dose curve; tested in A549 cells; further: potency means the concentration at half of the fitted maximal effect; on the % scale 0 is the no-effect control and ±100 the full control effect; nearly all actives have a fitted effect of over 30% in size
Vaccinia mCherry: vaccinia inhibition (mCherry reporter) | Vaccinia virus mCherry reporter infection, fluorescence | 310,000 compounds, 0.63% hits | AID 720579 | Potency, µM (top dose mostly 36.5 µM), inactives show top-dose activity change, negative = inhibition, actives largely listed as inhibitors; calls by dose curve; tested in A549 cells; further: potency means the concentration at half of the fitted maximal effect; on the % scale 0 is the no-effect control and ±100 the full control effect; nearly all actives have a fitted effect of over 35% in size
CHX counter: affects cycloheximide protein synthesis inhibition readout, counter-screen; cell reporter, cycloheximide protein synthesis inhibition counterscreen; max response, %; AID 2314; 300,000 compounds, 12% hits; in the data active means max response mostly above about 13%, no sharp cut-off; inactive means mostly below about 14%; further: read at 38.3 µM for the half of the compounds with a filed dose; 0% is about no effect
Lassa entry inh: inhibitors of Lassa virus binding or cell entry; Lassa virus pseudotype entry inhibition, cell reporter; Potency, µM (series often up to 37.9 µM), inactives show at the top dose activity change, negative = inhibition, most hits filed as inhibitors; 300,000 compounds, 1.2% hits; calls by dose curve; tested in HEK293 cells; further: potency means the concentration at half of the fitted maximal effect; on the % scale 0 is the no-effect control and ±100 the full control effect; nearly all actives have a fitted effect of over 50% in size
Active calls of the source: *; i = inactive; ? = inconclusive; . = no result shown; [ ] = remark or other dose.

SMILES	Marburg entry inh	Shiga inhibitor	Vaccinia Venus	Vaccinia mCherry	CHX counter	Lassa entry inh
Cc1scc(C(=O)N/N=C/c2ccsc2)c1C	?	52.1*	-13.8%	-5.4%	83.6*	?
CCOC(=O)Nc1ccc2c(c1)C(=NO)c1ccccc1-2	-20.4%	.	?	-25.7%	.	-17.8%[46.1 µM]
COc1ccc2[nH]cc(C(=O)CNc3nc(C)cs3)c2c1	6.6%	141.0*	-8.4%	-1.9%	36.1*	?
CC(=O)Nc1ccc(NC(=O)c2nc(S(=O)(=O)Cc3ccc(F)cc3)ncc2Cl)cc1	?	.	-5.7%	-23.3%	.	?
CC(C)C(=O)N1CCC(n2nccc2NC(=O)CCOc2ccccc2)CC1	3.4%[46.1 µM]	17.4	-8.4%	-29.2%	17.5*	-4.3%[46.1 µM]
Cn1c(CCN2CCCCC2)nc2cc(NC(=O)Nc3ccccc3)ccc21	-11.8%	-6.5	-17.0%	-20.7%	-3.1	13.1%
CC(C)(C)NC(=O)CSc1nc2ccccc2c(=O)[nH]1	?	17.8	-14.5%	4.1%	32.4*	10.8%
COc1cc(C(=O)NNC(=O)c2cc(-c3ccccc3)n[nH]2)cc(OC)c1C	-13.4%[46.1 µM]	.	-4.6%	-1.8%	.	6.8%
Cc1c(CCC(=O)N2CCC[C@H]2C(=O)O)c(=O)oc2c(C)c3oc4c(c3cc12)CCCC4	.	4.9	-2.1%	-11.8%	8.5*	.
O=C1CC(c2ccccc2)Oc2cc(O)cc(O)c21 (stereo not given)	.	57.2*	11.7%	2.5%	16.0*	.
O=C(Nc1cc(Cl)ccc1N1CCOCC1)c1ccc(Br)o1	-20.9%	65.4*	-17.9%	-19.0%	69.4*	0.5%
Cc1cc(C)cc(Cn2cc(CN3CC(N4CCN(CCN(C)C)CC4)CS3(=O)=O)nn2)c1 (stereo not given)	.	.	-6.0%	-2.8%	.	.
CN(C)c1ccc(/C=C/c2ccnc3ccccc23)cc1Br	.	.	-18.2%	-9.5%	.	.
Cc1occc1-c1nnc(SCC(=O)c2ccc3c(c2)OCCO3)n1CC1CCCO1 (stereo not given)	.	40.0*	.	.	23.3*	.
O=C1N/C(=N\c2ccccn2)SC1Cc1ccc(Cl)cc1 (stereo not given)	-7.3%	-9.4	-3.1%	-1.1%	-2.2	-15.9%
Cc1cc(C)nc(N/N=C/c2cccc([N+](=O)[O-])c2)n1	?	28.6	-12.6%	i	12.4	-4.5%[46.1 µM]
CCN(CC)Cc1c(O)ccc2cc(-c3nc4ccccc4n3C)c(=O)oc12	-6.6%	9.4	2.5%	-7.3%	10.7*	18.8%
CC(O)(COc1ccccc1)c1ccc2c(c1)CN(Cc1cccc3cccnc13)CCO2 (stereo not given)	.	.	-3.4%	i	.	.
O=C(NNC(=O)c1cccc2ccccc12)c1ccc(Cl)cc1Cl	-7.1%[46.1 µM]	.	-16.1%	-3.5%	.	24.0%[46.1 µM]
COc1ccc(N(C(=O)CNS(=O)(=O)c2ccccc2)C(C(=O)NCc2ccco2)C(C)C)cc1 (stereo not given)	-16.7%[46.1 µM]	3.9	-14.8%	-8.2%	0.4	-9.7%[46.1 µM]
Cc1cc(Cl)ccc1NC(=O)CN1C(=O)COc2ccc(S(=O)(=O)Nc3ccccc3)cc21	.	.	-13.8%	-20.1%	.	-22.6%[46.1 µM]
CCOC(=O)c1c(CSc2nc(C)cc(C)c2C#N)n(C)c2cc(Br)c(OC(C)=O)cc12	-3.1%	-9.9	-0.9%	-8.6%	-1.4	?
CCN(CC)c1ccc(NC(=S)Nc2ccc(F)cc2)cc1	?	48.4*	-6.0%	-12.7%	26.6*	-9.6%
COc1cccc(C(=O)Nc2ccc(N(C)C)cc2)c1OC	-8.4%[46.1 µM]	124.3*	-7.4%	-8.6%	39.4*	14.3%
O=[N+]([O-])c1ccc(CN2CCN(c3ccc([N+](=O)[O-])cc3)CC2)cc1	-18.9%	-17.9	?	-25.2%	-2.5	?
SMILES	Marburg entry inh	Shiga inhibitor	Vaccinia Venus	Vaccinia mCherry	CHX counter	Lassa entry inh
COc1ccccc1C(=O)Nc1ccc2c(c1)CN(Cc1cnc(C)s1)CC2	?	29.0*	-14.4%	-23.3%	11.5*	10.2%
CCOc1ccc(/C=C/C(=O)Oc2ccccc2)cc1	?	-2.0	-10.0%	-13.4%	-2.3	-4.5%
COc1ccc(N/N=C(\C#N)C(N)=O)cc1	0.0%[46.1 µM]	43.1	4.3%	-6.5%	12.7*	-23.7%
CC(OC(=O)c1nc(Cl)ccc1Cl)C(=O)c1ccccc1 (stereo not given)	?	.	-5.3%	i	.	?
CN1CCN(C(=O)c2cc3ccccc3[nH]2)CC1	.	.	.	.	-2.1	.
Cc1nn2c(=O)c(NC(=O)c3ccc(Cl)cc3)cnc2s1	?	52.3*	-7.5%	-8.3%	35.9*	13.2%[46.1 µM]
Cc1ccc2occ(/C=C/C(=O)O)c(=O)c2c1	2.3%	30.4	15.5%	-8.7%	19.9	10.1%
CC(C)n1cc(C(=O)N2CCCC(N3CCN(c4ccc(F)cc4)CC3)C2)cn1 (stereo not given)	26.5%[46.1 µM]	-10.4	-15.5%	-15.2%	-2.3	15.8%[46.1 µM]
COc1ccccc1OCCCOc1ccc(C)cc1Br	23.1%	73.8*	-5.5%	-12.0%	45.5*	3.9%
COc1ccccc1C(=O)N1CCN(c2nc3cc(C)c(C)cc3cc2C#N)CC1	8.91µM*	1.0	-28.6%	-17.7%	-2.7	10µM*
O=C(NCc1cn(-c2ccccc2)nc1-c1ccccc1)c1cccc([N+](=O)[O-])c1	-3.5%	11.7	.	.	13.5*	13.7%
Cc1ccc2oc(=O)c(/C=C(\O)c3cccs3)nc2c1	-0.5%[46.1 µM]	77.1*	-17.4%	-17.2%	72.4*	12.0%
COc1cccc(C(=O)NC23CC4CC(CC(C4)C2)C3)c1	?	17.9	-25.8%	-13.7%	14.7*	1.0%[46.1 µM]
CC(C)c1ccc(N2C(=O)CC(Sc3nc4ccccc4o3)C2=O)cc1 (stereo not given)	?	10.0	.	.	15.2*	13.1%
S=P(N1CCCCCC1)(N1CC1)N1CC1	7.08µM*	.	-15.1%	-22.8%	.	?
CCn1nc(C)c(CN2CCc3c([nH]c4ccccc34)C2c2ccc(F)c(OC)c2)c1C (stereo not given)	?	19.4	-18.6%	-27.9%	16.5*	23.1%[46.1 µM]
O=[N+]([O-])c1ccc2c(c1)nc1n2CCN(CC2CCCO2)C1 (stereo not given)	.	24.3	.	.	28.2*	.
CCc1nn(CC(=O)NCc2cccc(OC)c2OC)c(=O)c2cc3occc3n12	27.0%[46.1 µM]	.	-5.7%	-5.9%	.	.
CCCC(c1nnnn1CS(=O)(=O)c1ccc(C)cc1)N1CCN(c2ccccc2)CC1 (stereo not given)	?	-9.1	-23.3%	-5.5%	-2.4	11.2µM*
COc1ccccc1-c1ccnc(-n2ncc(C(=O)N3CCN(C(C)C)CC3)c2-c2ccco2)n1	.	.	12.2%	-9.9%	.	.
Cc1cc(C)cc(NC(c2cccc(Cl)c2)c2nnc(-c3ccccc3)o2)c1 (stereo not given)	?	.	3.7%	-8.0%	.	-29.6%[46.1 µM]
Cc1cc(OCC(=O)Nc2cc(-c3nc4ccccc4[nH]3)ccc2C)ccc1Cl	20.9%[46.1 µM]	.	-12.2%	-12.8%	.	-5.6%[46.1 µM]
O=C(/C(=C/c1ccc(Cl)cc1)c1nc2ccccc2[nH]1)c1cccs1	0.2%	47.4	.	.	62.2*	.
O=C(CNS(=O)(=O)c1ccccc1)N/N=C/c1ccccc1[N+](=O)[O-]	1.2%[46.1 µM]	2.2	-12.5%	?	-1.1	-7.9%[46.1 µM]
CCOC(=O)c1ccc(NS(=O)(=O)c2ccc3[nH]c4c(c3c2)CCCCC4)cc1	.	.	3.6%	-12.5%	.	-18.7%[46.1 µM]
SMILES	Marburg entry inh	Shiga inhibitor	Vaccinia Venus	Vaccinia mCherry	CHX counter	Lassa entry inh
COc1ccc2c(CNCCc3ccccc3OC)c(C(=O)O)n(Cc3ccc(F)cc3Cl)c2c1	.	.	?	-5.5%	.	-12.3%[46.1 µM]
CCOC(=O)Cc1csc(NC(=O)c2cc(C)cc(C)c2)n1	-24.6%[46.1 µM]	18.9	-15.9%	i	-1.8	-17.0%[46.1 µM]
CN(C)c1ccc(/C=N\Nc2ccccn2)cc1	-27.0%	47.1*	4.1%	i	23.9*	?
CCN(C(=O)c1cc2c(Cl)nc3ccc(C)cc3c2s1)c1cc(OC)ccc1OC	4.0%[46.1 µM]	.	-9.6%	-16.7%	.	?
CCCc1cc(C(=O)NCc2ccco2)no1	.	71.5*	-0.3%	0.9%	15.3*	.
O=C(Nc1ccc(Cl)cc1)Nn1cnc2ccccc2c1=O	1.2%[46.1 µM]	47.8*	-1.6%	-0.5%	24.2*	5.2%
